# Source: paper PMC11006913
# Positions count from the first letter of the chain named.
# How the values were obtained:
# Test in all cases: PBM; 200 nM protein, PBS
# Settings in all cases: dsDNA, one strand shown
# CRX [1] = molecular target: CRX (Homo sapiens, UniProt O43186 26-111)
# VENTX [2] = molecular target: T1, VENTX (Homo sapiens, UniProt O95231 78-163, R121Q)
# T1 sequence: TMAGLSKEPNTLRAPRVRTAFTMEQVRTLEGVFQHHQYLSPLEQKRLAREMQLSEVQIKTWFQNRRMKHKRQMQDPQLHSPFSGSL
# VENTX [3] = molecular target: T2, VENTX (Homo sapiens, UniProt O95231 78-163)
# T2 sequence: T1 sequence with Q44R
# VENTX [4] = molecular target: T3, VENTX (Homo sapiens, UniProt O95231 78-163, Y115F)
# T3 sequence: T1 sequence with Y38F, Q44R
# CRX [5] = molecular target: CRX (Homo sapiens, UniProt O43186 26-111, E42D)
# CRX [6] = molecular target: CRX (Homo sapiens, UniProt O43186 26-111, R41L)
# HOXC9 [7] = molecular target: HOXC9 (Homo sapiens, UniProt P31274 178-260, K195R)
# ALX4 [8] = molecular target: ALX4 (Homo sapiens, UniProt Q9H161 200-286)
# ALX4 [9] = molecular target: ALX4 (Homo sapiens, UniProt Q9H161 200-286, Q225E)
# HOXC9 [10] = molecular target: HOXC9 (Homo sapiens, UniProt P31274 178-260)
# HOXC9 [11] = molecular target: HOXC9 (Homo sapiens, UniProt P31274 178-260, R193K)
# HOXC9 [12] = molecular target: HOXC9 (Homo sapiens, UniProt P31274 178-260, R222W)
# SIX6 [13] = molecular target: T4, SIX6 (Homo sapiens, UniProt O95475 114-200, L167I)
# T4 sequence: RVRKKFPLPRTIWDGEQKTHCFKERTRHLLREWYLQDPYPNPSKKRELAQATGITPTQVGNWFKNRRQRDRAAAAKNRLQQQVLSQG
# SIX6 [14] = molecular target: T5, SIX6 (Homo sapiens, UniProt O95475 114-200, L143V)
# T5 sequence: T4 sequence with L30V, I54L
# SIX6 [15] = molecular target: T6, SIX6 (Homo sapiens, UniProt O95475 114-200, H141N)
# T6 sequence: T4 sequence with H28N, I54L
# SIX6 [16] = molecular target: T7, SIX6 (Homo sapiens, UniProt O95475 114-200, T165P)
# T7 sequence: T4 sequence with T52P, I54L
# SIX6 [17] = molecular target: T8, SIX6 (Homo sapiens, UniProt O95475 114-200, L143I)
# T8 sequence: T4 sequence with L30I, I54L
# SIX6 [18] = molecular target: T9, SIX6 (Homo sapiens, UniProt O95475 114-200, T165G)
# T9 sequence: T4 sequence with T52G, I54L
# SIX6 [19] = molecular target: T10, SIX6 (Homo sapiens, UniProt O95475 114-200, T139Q)
# T10 sequence: T4 sequence with T26Q, I54L
# SIX6 [20] = molecular target: T11, SIX6 (Homo sapiens, UniProt O95475 114-200)
# T11 sequence: T4 sequence with I54L
# PITX2 = PITX2 (Homo sapiens, UniProt Q99697 72-157)
# ALX1 [21] = molecular target: ALX1 (Homo sapiens, UniProt Q15699 118-204, L144V)
# ALX1 [22] = molecular target: ALX1 (Homo sapiens, UniProt Q15699 118-204, L144R)
# ALX1 [23] = molecular target: ALX1 (Homo sapiens, UniProt Q15699 118-204)
# Sequence of ALX1 (Homo sapiens, UniProt Q15699 118-204) (Q15699 118-204): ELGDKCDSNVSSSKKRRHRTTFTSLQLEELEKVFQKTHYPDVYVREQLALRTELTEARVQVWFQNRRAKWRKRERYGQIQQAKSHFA
# Sequence of CRX (Homo sapiens, UniProt O43186 26-111) (O43186 26-111): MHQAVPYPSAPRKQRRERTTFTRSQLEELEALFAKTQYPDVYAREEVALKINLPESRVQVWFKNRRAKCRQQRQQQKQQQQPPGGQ
# Sequence of HOXC9 (Homo sapiens, UniProt P31274 178-260) (P31274 178-260): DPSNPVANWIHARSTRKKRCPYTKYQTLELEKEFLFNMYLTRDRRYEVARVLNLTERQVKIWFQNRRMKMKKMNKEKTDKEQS
# Sequence of HOXC9 (Homo sapiens, UniProt P31274 178-260, R193K) (P31274 178-260 R193K): as the sequence (P31274 178-260) above, with R16K counted along it
# Sequence of CRX (Homo sapiens, UniProt O43186 26-111, R41L) (O43186 26-111 R41L): as the sequence (O43186 26-111) above, with R16L counted along it
# Sequence of HOXC9 (Homo sapiens, UniProt P31274 178-260, K195R) (P31274 178-260 K195R): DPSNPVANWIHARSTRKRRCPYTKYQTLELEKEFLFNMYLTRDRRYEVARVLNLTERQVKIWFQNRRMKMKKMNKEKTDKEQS
# Sequence of CRX (Homo sapiens, UniProt O43186 26-111, E42D) (O43186 26-111 E42D): as the sequence (O43186 26-111) above, with E17D counted along it
# Sequence of HOXC9 (Homo sapiens, UniProt P31274 178-260, R222W) (P31274 178-260 R222W): as the sequence (P31274 178-260) above, with R45W counted along it
# Sequence of ALX1 (Homo sapiens, UniProt Q15699 118-204, L144V) (Q15699 118-204 L144V): as the sequence (Q15699 118-204) above, with L27V counted along it
# Sequence of ALX4 (Homo sapiens, UniProt Q9H161 200-286, Q225E) (Q9H161 200-286 Q225E): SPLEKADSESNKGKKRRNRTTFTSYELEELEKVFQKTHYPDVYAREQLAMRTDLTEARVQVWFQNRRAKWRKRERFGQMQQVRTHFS
# Sequence of ALX1 (Homo sapiens, UniProt Q15699 118-204, L144R) (Q15699 118-204 L144R): as the sequence (Q15699 118-204) above, with L27R counted along it
# Sequence of ALX4 (Homo sapiens, UniProt Q9H161 200-286) (Q9H161 200-286): as the sequence (Q9H161 200-286 Q225E) above, with E26Q counted along it
sequence,measurement,setting,value
GAGGTACC,binding signal,CRX [1],"8.08 upbm affinity estimate (log intensity, higher = more binding, comparable within an allelic series)"
same,binding signal,VENTX [2],"8.02 upbm affinity estimate (log intensity, higher = more binding, comparable within an allelic series)"
same,binding signal,VENTX [3],"8.04 upbm affinity estimate (log intensity, higher = more binding, comparable within an allelic series)"
same,binding signal,VENTX [4],"8.14 upbm affinity estimate (log intensity, higher = more binding, comparable within an allelic series)"
same,binding signal,CRX [5],"8.18 upbm affinity estimate (log intensity, higher = more binding, comparable within an allelic series)"
same,binding signal,CRX [6],"8.17 upbm affinity estimate (log intensity, higher = more binding, comparable within an allelic series)"
AGGGGACC,binding signal,CRX [1],"8.1 upbm affinity estimate (log intensity, higher = more binding, comparable within an allelic series)"
same,binding signal,HOXC9 [7],"9.61 upbm affinity estimate (log intensity, higher = more binding, comparable within an allelic series)"
same,binding signal,ALX4 [8],"8.18 upbm affinity estimate (log intensity, higher = more binding, comparable within an allelic series)"
same,binding signal,ALX4 [9],"8.19 upbm affinity estimate (log intensity, higher = more binding, comparable within an allelic series)"
same,binding signal,CRX [5],"8.22 upbm affinity estimate (log intensity, higher = more binding, comparable within an allelic series)"
same,binding signal,HOXC9 [10],"9.69 upbm affinity estimate (log intensity, higher = more binding, comparable within an allelic series)"
same,binding signal,HOXC9 [11],"9.54 upbm affinity estimate (log intensity, higher = more binding, comparable within an allelic series)"
same,binding signal,HOXC9 [12],"9.53 upbm affinity estimate (log intensity, higher = more binding, comparable within an allelic series)"
same,binding signal,CRX [6],"8.23 upbm affinity estimate (log intensity, higher = more binding, comparable within an allelic series)"
CCCTGATC,binding signal,CRX [1],"10.2 upbm affinity estimate (log intensity, higher = more binding, comparable within an allelic series)"
same,binding signal,SIX6 [13],"10.2 upbm affinity estimate (log intensity, higher = more binding, comparable within an allelic series)"
same,binding signal,SIX6 [14],"9.63 upbm affinity estimate (log intensity, higher = more binding, comparable within an allelic series)"
same,binding signal,SIX6 [15],"10.2 upbm affinity estimate (log intensity, higher = more binding, comparable within an allelic series)"
same,binding signal,SIX6 [16],"9.31 upbm affinity estimate (log intensity, higher = more binding, comparable within an allelic series)"
same,binding signal,SIX6 [17],"9.69 upbm affinity estimate (log intensity, higher = more binding, comparable within an allelic series)"
same,binding signal,SIX6 [18],"10.3 upbm affinity estimate (log intensity, higher = more binding, comparable within an allelic series)"
same,binding signal,SIX6 [19],"10.4 upbm affinity estimate (log intensity, higher = more binding, comparable within an allelic series)"
same,binding signal,CRX [5],"10 upbm affinity estimate (log intensity, higher = more binding, comparable within an allelic series)"
same,binding signal,SIX6 [20],"10.2 upbm affinity estimate (log intensity, higher = more binding, comparable within an allelic series)"
ACCAGCCC,binding signal,CRX [1],"8.23 upbm affinity estimate (log intensity, higher = more binding, comparable within an allelic series)"
same,binding signal,HOXC9 [7],"9.73 upbm affinity estimate (log intensity, higher = more binding, comparable within an allelic series)"
same,binding signal,CRX [5],"8.32 upbm affinity estimate (log intensity, higher = more binding, comparable within an allelic series)"
same,binding signal,HOXC9 [10],"9.8 upbm affinity estimate (log intensity, higher = more binding, comparable within an allelic series)"
same,binding signal,HOXC9 [11],"9.71 upbm affinity estimate (log intensity, higher = more binding, comparable within an allelic series)"
same,binding signal,HOXC9 [12],"9.62 upbm affinity estimate (log intensity, higher = more binding, comparable within an allelic series)"
same,binding signal,CRX [6],"8.17 upbm affinity estimate (log intensity, higher = more binding, comparable within an allelic series)"
CCCGACCC,binding signal,CRX [1],"7.98 upbm affinity estimate (log intensity, higher = more binding, comparable within an allelic series)"
same,binding signal,VENTX [2],"7.97 upbm affinity estimate (log intensity, higher = more binding, comparable within an allelic series)"
same,binding signal,VENTX [3],"8.07 upbm affinity estimate (log intensity, higher = more binding, comparable within an allelic series)"
same,binding signal,VENTX [4],"8.09 upbm affinity estimate (log intensity, higher = more binding, comparable within an allelic series)"
same,binding signal,CRX [5],"8.12 upbm affinity estimate (log intensity, higher = more binding, comparable within an allelic series)"
same,binding signal,CRX [6],"8.25 upbm affinity estimate (log intensity, higher = more binding, comparable within an allelic series)"
GCAGATTA,binding signal,CRX [1],"13 upbm affinity estimate (log intensity, higher = more binding, comparable within an allelic series)"
same,binding signal,VENTX [2],"10.3 upbm affinity estimate (log intensity, higher = more binding, comparable within an allelic series)"
same,binding signal,VENTX [4],"10.4 upbm affinity estimate (log intensity, higher = more binding, comparable within an allelic series)"
same,binding signal,CRX [5],"13 upbm affinity estimate (log intensity, higher = more binding, comparable within an allelic series)"
same,binding signal,PITX2,"12.3 upbm affinity estimate (log intensity, higher = more binding, comparable within an allelic series)"
GACGCGTC,binding signal,CRX [1],"8.63 upbm affinity estimate (log intensity, higher = more binding, comparable within an allelic series)"
same,binding signal,HOXC9 [7],"9.76 upbm affinity estimate (log intensity, higher = more binding, comparable within an allelic series)"
same,binding signal,CRX [5],"8.54 upbm affinity estimate (log intensity, higher = more binding, comparable within an allelic series)"
same,binding signal,HOXC9 [10],"9.79 upbm affinity estimate (log intensity, higher = more binding, comparable within an allelic series)"
same,binding signal,ALX1 [21],"6.58 upbm affinity estimate (log intensity, higher = more binding, comparable within an allelic series)"
same,binding signal,HOXC9 [11],"9.46 upbm affinity estimate (log intensity, higher = more binding, comparable within an allelic series)"
same,binding signal,ALX1 [22],"6.43 upbm affinity estimate (log intensity, higher = more binding, comparable within an allelic series)"
same,binding signal,HOXC9 [12],"9.62 upbm affinity estimate (log intensity, higher = more binding, comparable within an allelic series)"
same,binding signal,CRX [6],"8.22 upbm affinity estimate (log intensity, higher = more binding, comparable within an allelic series)"
same,binding signal,ALX1 [23],"6.73 upbm affinity estimate (log intensity, higher = more binding, comparable within an allelic series)"
